Assay outcomes (PubChem)
POLB inh = inhibitors of human DNA polymerase beta; P06746; Pol beta primer extension/strand displacement, fluorescence kinetic; Potency, µM (series often up to 114 µM), without a hit: at the highest dose activity change, negative = inhibition, hits mostly inhibitors; 340,000 compounds, 1.3% hits; AID 485314; further: on the % scale 0 is the no-effect control and ±100 the full control effect
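Homogeneous kinetic assay of primer extension and strand displacement by 10 nM Pol beta, preincubated 15 min at room temperature with compound before 50 nM substrate (final) was added. Read at 0 and 10 min; four-parameter Hill fit.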
WRN inhibitor = inhibitors of human WRN helicase; Q14191; WRN helicase unwinding, fluorescent forked duplex, kinetic; Potency, µM (titrated, usually from 114 µM), inactives show top-dose activity change, negative = inhibition, hits mostly inhibitors; 360,000 compounds, 0.46% hits; AID 651768; further: on the % scale 0 is the no-effect control and ±100 the full control effect; nearly all actives have a fitted effect of over 55% in size
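WRN at 20 nM final preincubated with compound 15 min at room temperature; reaction started with 100 nM fluorophore/quencher forked duplex oligonucleotide and 2 mM ATP final. Unwinding followed kinetically by red fluorescence (ex 525, em 598 nm).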
Pol kappa inh = blocks human DNA polymerase kappa activity | Q9UBT6 | purified Pol kappa, fluorescent DNA synthesis assay, 10 min | Potency, µM (top dose mostly 107 µM), for inactives: top-dose activity, negative = inhibition, usual class: inhibitors | 400,000 compounds, 0.53% hits; further: on the % scale 0 is the no-effect control and ±100 the full control effect
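50 nM final substrate added after 15 min RT preincubation of 10 nM Pol kappa with compound; fluorescence read at 0 and 10 min.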
Pol iota inh = inhibitors of human DNA polymerase iota | 390,000 compounds, 1% hits | Q9UNA4 | Potency, µM (series often up to 115 µM), inactives show at the top dose activity, negative = inhibition, actives largely listed as inhibitors | Pol iota fluorescent replication assay, 10 min
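Pol iota at 10 nM preincubated 15 min with compounds at room temperature; reaction started with fluorescent substrate, 50 nM final. Fluorescence read kinetically at 0 and 10 min; buffer-only wells as negative control.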
POLH inh = inhibitors of human DNA polymerase eta; 390,000 compounds, 1.2% hits; recombinant Pol eta, fluorescent DNA replication assay; Q9Y253; Potency, µM (titrated, usually from 114 µM), inactives show at the top dose activity change, negative = inhibition, most hits filed as inhibitors; further: on the % scale 0 is the no-effect control and ±100 the full control effect
Target sequence (Q9Y253 whole entry, looked up): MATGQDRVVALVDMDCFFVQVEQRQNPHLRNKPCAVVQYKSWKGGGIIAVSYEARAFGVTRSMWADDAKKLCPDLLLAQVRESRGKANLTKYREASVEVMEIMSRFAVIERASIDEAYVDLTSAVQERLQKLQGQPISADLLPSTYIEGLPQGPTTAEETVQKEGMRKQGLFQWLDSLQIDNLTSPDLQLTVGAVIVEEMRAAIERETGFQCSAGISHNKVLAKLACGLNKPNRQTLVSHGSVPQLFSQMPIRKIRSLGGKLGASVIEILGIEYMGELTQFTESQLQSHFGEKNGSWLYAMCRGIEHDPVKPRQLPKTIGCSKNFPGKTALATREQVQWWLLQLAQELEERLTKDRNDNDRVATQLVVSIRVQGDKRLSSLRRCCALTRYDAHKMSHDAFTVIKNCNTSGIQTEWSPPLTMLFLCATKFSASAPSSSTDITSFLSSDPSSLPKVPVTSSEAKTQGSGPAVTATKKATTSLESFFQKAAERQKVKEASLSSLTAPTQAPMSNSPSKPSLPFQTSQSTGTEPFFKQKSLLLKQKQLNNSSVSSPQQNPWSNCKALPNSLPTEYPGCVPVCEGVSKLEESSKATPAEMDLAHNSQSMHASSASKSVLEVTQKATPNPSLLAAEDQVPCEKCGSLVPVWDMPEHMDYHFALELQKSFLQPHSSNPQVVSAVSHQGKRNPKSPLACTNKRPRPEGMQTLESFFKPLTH
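Pol eta at 10 nM preincubated with compounds 15 min at room temperature; reaction started with fluorescent substrate (50 nM final) and read kinetically at 0 and 10 min.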
FEN1 inhibitor = inhibitors of human flap endonuclease 1; P39748; Recombinant FEN1 flap cleavage, fluorescence, 15 min; Potency, µM (titrated, usually from 114 µM), inactives show top-dose activity change, negative = inhibition, usual class: inhibitors; 390,000 compounds, 0.35% hits; AID 588795; further: on the % scale 0 is the no-effect control and ±100 the full control effect; nearly all actives have a fitted effect of over 65% in size
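Concentration–response screening of FEN1 (10 nM): 15 min compound preincubation at room temperature, reaction started with 50 nM substrate and read at 0 and 15 min. Corrected, normalized data were fitted by a four-parameter Hill equation.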
Numbers without * were called inactive; [ ] = another dose, or the depositor's remark. In the library only some 2.4% were active in any assay of this set; here they are far more common. The call rests on the fitted dose curve; in most records, active means well fitted curve in the direction sought with a large enough effect; inconclusive means small, poorly fitted or top-dose-only effect, or another doubt; inactive means no such curve, though single readings can be large; an effect the other way counts as inactive or inconclusive. Potency means the concentration at half of the fitted maximal effect.

`O=C1NNC(c2ccccc2)=N/C1=C\c1ccccc1` gave POLB inh -2%, WRN inhibitor 1%, Pol kappa inh -16%, Pol iota inh inconclusive, POLH inh -19% and FEN1 inhibitor 10%.
`O=C(N/N=C/c1ccc(Cl)cc1)c1ccc2c(c1)OCO2` gave POLB inh 35µM*, WRN inhibitor 0%[11.6 µM], Pol kappa inh -6%, Pol iota inh 79µM*, POLH inh 7% and FEN1 inhibitor 2%.
Screening O=C(N/N=C/c1ccc(Sc2ccccn2)o1)c1cc2ccccc2cc1O returned POLB inh 18µM*, WRN inhibitor inconclusive, Pol kappa inh 28µM*, Pol iota inh 20µM*, POLH inh 18µM* and FEN1 inhibitor 50µM*.
O=C(O)c1ccc(N2Cc3ccccc3C2)cc1O was read as POLB inh 45µM*, WRN inhibitor -28%, Pol kappa inh inconclusive, Pol iota inh inconclusive, POLH inh 5.6µM* and FEN1 inhibitor inconclusive.
CCN(C(=O)COC(=O)c1ccc([N+](=O)[O-])o1)c1cccc2ccccc12 was read as WRN inhibitor 14%, Pol kappa inh -18%, Pol iota inh -20%, POLH inh inconclusive and FEN1 inhibitor 28µM*.
For Cc1ccc(C(=O)Nc2nc3nc(-c4ccccc4)cc(=O)n3[nH]2)cc1 the results were POLB inh 12%, WRN inhibitor -16%[11.6 µM], Pol kappa inh 7%, Pol iota inh -2%, POLH inh 79µM* and FEN1 inhibitor 14%.
`COc1cc(/C=N\NC(=O)c2ccc(Cn3nc([N+](=O)[O-])c(Cl)c3C)o2)ccc1O` gave POLB inh -7%, WRN inhibitor -26%, Pol kappa inh -28%, Pol iota inh -4%, POLH inh -14% and FEN1 inhibitor inconclusive.
For Cc1ccc2nc3c(cc2c1)c(C)nn3-c1ccccc1 the results were POLB inh 20%, WRN inhibitor 5%, Pol kappa inh 19%, Pol iota inh 8%, POLH inh -18% and FEN1 inhibitor 6%.
O=C(CCN1CCCC1Cc1ccccc1)c1ccc2c(c1)OCCO2 (stereo unspecified) was read as POLB inh 0%, WRN inhibitor 56µM*, Pol kappa inh 0%, Pol iota inh inconclusive, POLH inh -13% and FEN1 inhibitor -3%.
`O=C(N/N=C/c1ccc2c(c1)OCO2)c1ccc2c(c1)OCCO2` gave POLB inh -1%, WRN inhibitor -22%[57.1 µM], Pol kappa inh 1%, Pol iota inh -7%, POLH inh -25% and FEN1 inhibitor -4%.
For Cc1cccc(C(=O)Nc2ccc(C(=O)OCc3cc(=O)n4c(C)csc4n3)cc2)c1 the results were POLB inh 13µM*, Pol kappa inh -5%[60.1 µM], Pol iota inh -28%, POLH inh -21% and FEN1 inhibitor -27%.
O=C(c1ccc2c(c1)N(Cc1cccc(Cl)c1)C(=O)c1ccccc1S2=O)N1CCC(Cc2ccccc2)CC1 (stereo unspecified) was read as POLB inh -7%, Pol kappa inh -7%[60.1 µM], Pol iota inh 15%, POLH inh -17% and FEN1 inhibitor 9%.
`Oc1ccc(NCc2cccc(OCc3ccc(F)cc3)c2)cc1` gave POLB inh 15%, WRN inhibitor 8%, Pol kappa inh -20%, Pol iota inh 22µM*, POLH inh -20% and FEN1 inhibitor inconclusive.
Screening Cc1ccc(OCc2nnc(SCC(=O)Nc3ccccc3C(C)C)o2)cc1 returned POLB inh -14%, Pol kappa inh -11%[60.1 µM], Pol iota inh 19%, POLH inh -8% and FEN1 inhibitor -3%.
For COc1ccc(-c2c(C)c3ccc(O)c(CN4CCOCC4)c3oc2=O)cc1OC the results were POLB inh 4%, Pol kappa inh -8%[60.1 µM], Pol iota inh -5%, POLH inh -11% and FEN1 inhibitor 9%.
`Cc1ccc(OCC(=O)Nc2cc(-c3nc4cc(Cl)ccc4o3)ccc2C)c(C)c1` gave Pol kappa inh -4%, Pol iota inh 22% and FEN1 inhibitor 10%.
Screening O=c1oc2cc([N+](=O)[O-])ccc2nc1/C=C(O)/C=C/c1ccccc1 returned POLB inh -23%.
O=C(CSc1nc(O)cc(=O)n1-c1ccccc1)NCc1ccccc1 was read as POLB inh 3%, WRN inhibitor -18%, Pol kappa inh -26%, Pol iota inh 40µM*, POLH inh -5% and FEN1 inhibitor -3%.
Screening COc1ccccc1-c1nc2c(c(SCC(=O)Nc3ccccc3F)n1)Cc1c(CO)cnc(C)c1O2 returned POLB inh 79µM*, Pol kappa inh -10%, Pol iota inh 4%, POLH inh -1% and FEN1 inhibitor 11%.
`COC1=CC(=O)C(O)=C(CCCCCCC/C=C/CCCCCCCC2=C(O)C(=O)C=C(OC)C2=O)C1=O` gave WRN inhibitor 35µM*, Pol kappa inh 20µM*, Pol iota inh 7.9µM*, POLH inh 3.5µM* and FEN1 inhibitor 20µM*.
For COC(=O)c1[nH]c(=O)c2ccccc2c1O the results were POLB inh 0%, WRN inhibitor -5%[57.1 µM], Pol kappa inh -7%, Pol iota inh 22µM*, POLH inh -22% and FEN1 inhibitor 0%.
CC(=O)c1ccc(NS(=O)(=O)c2cccc(S(=O)(=O)c3ccc(Cl)cc3)c2)cc1 was read as POLB inh 5%, Pol kappa inh inconclusive, Pol iota inh 89µM*, POLH inh -5% and FEN1 inhibitor -15%.
For COc1ccc(CNC(=O)Cn2c(=O)n3nc(-c4cccc(F)c4)nc3c3ccccc32)cc1OC the results were POLB inh 25%, Pol kappa inh -4%[60.1 µM], Pol iota inh -3%, POLH inh 3% and FEN1 inhibitor -5%.
COc1ccccc1CNC(=O)c1cn(C)c2ccc(S(=O)(=O)N3CCC(C)CC3)cc2c1=O was read as POLB inh 22%, Pol kappa inh 6%, Pol iota inh 19%, POLH inh -3% and FEN1 inhibitor 21%.
Cc1cc(C(=O)COC(=O)Cc2ccc(Cl)cc2)c(C)n1C was read as WRN inhibitor -23%, Pol kappa inh inconclusive, Pol iota inh 35µM*, POLH inh inconclusive and FEN1 inhibitor -4%.
Screening O=C(CSc1nnnn1-c1ccc(O)cc1)NC1CCCCC1 returned POLB inh 9%, WRN inhibitor -1%[57.1 µM], Pol kappa inh -18%, Pol iota inh 58%, POLH inh -25% and FEN1 inhibitor 12%.
